Activity calls are given as the source filed them. Calls come from the whole dose curve; as a rule, active = well fitted curve in the direction sought with a large enough effect in the repeat runs; inconclusive = weak or mixed curves; inactive = flat fitted curve, though single readings scatter.
Assay: qHTS assay to test for compound auto fluorescence at 535 nm (green) in HEK293 cells (AID 720680)
Conditions: green autofluorescence 485/535 nm; series mostly up to 46 µM; fluorescence, % of fluorescein: at the top concentration
Description: U.S. Tox21 Program National Center for Advancing Translational Sciences [NCATS] NIH Chemical Genomics Center [NCGC] U.S. Environmental Protection Agency [EPA] National Institutes of Environmental Health Sciences [NIEHS] National Toxicology Program [NTP] U.S. Food and Drug Administration [FDA] Tox21 Assay Overview: Compound auto fluorescence often interferes with screening of the compound library against various biological targets and signaling pathways. Some of these compounds may have fluorophoric properties. Such properties may interfere with the assay outputs resulting in false positives and/or negatives. To decrease such complications and ensure the compound activities are relevant in terms of biological response, the Tox21 10K compound library was screened for auto fluorescence. From the fluorophores used as reporter signals in our screening assays, the auto fluorescence equivalencies of compounds against three fluorophores have been evaluated: Triamterene, Fluorescein and Rose Bengal sodium for blue, green and red fluorescence, respectively. The fluorescence intensities were measured using Excitation/Emission wavelengths at 405/460nm, 485/535nm and 540/590nm for blue, green and red labels, respectively. This assay includes the green fluorescence data.
Tox21 Assay Protocol Summary: 2,000 HEK293 cells in 5 uL of culture medium containing 10% dialyzed FBS per well were dispensed into black wall/clear bottom 1536-well plates using a Multidrop Combi Dispenser (Thermo Scientific). The assay plates were incubated for 4-5 hr at 37C to allow cell attachment to the well bottom, followed by the transfer of 23 nL compound or DMSO vehicle by a pintool work station (Kalypsys, San Diego, CA). After the assay plates were incubated overnight at 37C and 5% CO2, fluorescence intensities in the assay plates were measured by an Envision (PerkinElmer, Shelton, CT) plate reader using three labels for measuring blue, green and red fluorescence at […] 460, 535 and 590nm respectively.
% is set by controls: 0 for no effect and ±100 for the full control effect.

Structure (SMILES)	fluorescence, % of fluorescein	outcome
CCC(C)S (stereo not given)	0.0934% [at 3.72 µM] (inactive)	
ClC(Cl)(Br)Br	0.0092% [at 91.3 µM] (inactive)	
c1ccc([C@H]2CN3CCSC3=N2)cc1	0.0739% (inactive)	
CC(=O)N(CC(O)CO)c1c(I)c(C(=O)NCCO)c(I)c(C(=O)NCC(O)CO)c1I (stereo not given)	-0.0058% (inactive)	
CCO[Si](CCC1CCC2OC2C1)(OCC)OCC (stereo not given)	0.0022% [at 91.3 µM] (inactive)	
CCN(CC)CCOCCOC(=O)C1(c2ccccc2)CCCC1	0.0354% (inactive)	
O=C(O)c1ccccc1OP(=O)(O)O	0.0574% (inactive)	
CCCC(=O)O[C@]1(C(=O)CO)CC[C@H]2[C@@H]3CCC4=CC(=O)CC[C@]4(C)[C@H]3[C@@H](O)C[C@@]21C	0.0767% (inactive)	
N[C@H]1CN(c2c(F)cc3c(=O)c(C(=O)O)cn(C4C[C@H]4F)c3c2Cl)CC12CC2 (stereo not given in full)	0.0252% (inactive)	
CC1=CC(C)C(C=O)CC1 (stereo not given)	0.041% [at 91.3 µM] (inactive)	
CCOC(=O)c1c(C)n(C)c2ccc(O)cc12	-0.124% (inactive)	
Cc1c(NC(C)C)c(=O)n(-c2ccccc2)n1C	-0.005% (inactive)	
CCOC(=O)[C@H](CCc1ccccc1)N[C@@H](C)C(=O)N1[C@H](C(=O)O)C[C@@H]2CCC[C@@H]21	-0.186% (inactive)	
COC(=O)CC(C)=O	-0.147% [at 91.3 µM] (inactive)	
N=C(N)c1ccc2cc(OC(=O)c3ccc(N=C(N)N)cc3)ccc2c1	0.0165% (inactive)	
C=C1CC[C@H]2C[C@@H]1C2(C)C	0.0193% [at 91.3 µM] (inactive)	
CCCCNC(=O)NCCCC	-0.0079% [at 91.3 µM] (inactive)	
CC(C(=O)O)c1ccc(CC2CCCC2=O)cc1 (stereo not given)	-0.019% (inactive)	
O=c1n(CCO)c(=O)n(CCO)c(=O)n1CCO		inactive
CCCCCCCCCCCCN(CCCCCCCCCCCC)CCCCCCCCCCCC	-0.0592% [at 91.3 µM] (inactive)	

Structure (SMILES)	fluorescence, % of fluorescein	outcome
CCCCOCCOCCOCc1cc2c(cc1CCC)OCO2		inactive
CCCCCCOC(=O)CCCCC(=O)OCCCCCC	0.059% [at 91.3 µM] (inactive)	
O=[N+]([O-])c1ccc(F)cc1F	0.0028% [at 91.3 µM] (inactive)	
CCCN(CCC)CCc1cccc2c1CC(=O)N2	0.0761% (inactive)	
NC(=O)c1cn(Cc2c(F)cccc2F)nn1	-0.0122% (inactive)	
CCC=O	0.068% [at 95.7 µM] (inactive)	
CC1(C)CO[C@@H](CC(=O)O)CN1	0.0117% (inactive)	
N#Cc1ccc(C2CCCc3cncn32)cc1 (stereo not given)	-0.0366% (inactive)	
CCCCC/C=C\CCC=O	0.0347% [at 91.3 µM] (inactive)	
CCOC(=O)Nc1ccc(NCc2ccc(F)cc2)nc1N		inactive
CCOC(=O)CC(C)=O	-0.0262% [at 91.3 µM] (inactive)	
CCSC(=O)N(CC(C)C)CC(C)C	0.128% [at 91.3 µM] (inactive)	
COC(C)(C)CCCC(C)CC=O (stereo not given)	0.0084% [at 91.3 µM] (inactive)	
C[C@@H]1CCN(C(=O)[C@H](CCCN=C(N)N)NS(=O)(=O)c2cccc3c2NC[C@H](C)C3)[C@@H](C(=O)O)C1	-0.0094% (inactive)	
CN1CC(=O)NC1=N	-0.0677% (inactive)	
CCN(Cc1ccncc1)C(=O)C(CO)c1ccccc1 (stereo not given)	0.124% (inactive)	
NC(=O)Nc1ccccc1	-0.0551% [at 91.3 µM] (inactive)	
CCn1ccnc1CC1COc2ccccc2O1 (stereo not given)	0.0074% (inactive)	
CC(C[N+](C)(C)C)OC(N)=O (stereo not given)	-0.0077% (inactive)	
CC/C=C\CC/C=C/C(OCC)OCC	-0.015% [at 91.3 µM] (inactive)	

Reference: PubChem BioAssay (Tox21)
